Test [1] concerns the target Ubiquitin carboxyl-terminal hydrolase 1 (Homo sapiens) (UniProt O94782). The experiment in a line: Inhibitors of USP1/UAF1: Pilot qHTS (AID 504865).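 Also: rhodamine fluorescence freed from ubiquitin-rhodamine substrate followed over time; top concentration of the series differs between compounds; % is scaled to controls: 0 for no effect and ±100 for the full control effect; nearly all actives have a fitted effect of over 35% in size.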 The procedure, abridged: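 USP1/UAF1 complex (1nM) preincubated with compound 15 min at room temperature, then Ub-Rho substrate (150nM final) added. Fluorescence read kinetically at 480/540 nm, 6 reads every 60 seconds. Buffer: 50mM HEPES pH 7.8, 0.5mM EDTA, 0.1 mg/ml BSA, 1mM TCEP, 0.01% Tween-20.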

Test [2] is described as follows: NCATS anti-infectives library activity on HEK293 viability as a counter-qHTS vs the C. elegans viability qHTS (AID 1745854).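 Also: HEK293 cells exposed to compounds for 24 hr before the viability read; % is scaled to controls: 0 for no effect and ±100 for the full control effect.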 Summed up: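 HEK293 cells (1,500/well) exposed 24 hr at 37C to 1:5 titrations, up to 41.7 uM final; counter-screen to a C. elegans viability qHTS. Viability by CellTiter-Glo luminescence after 10 min at room temperature; digitonin as control.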
Background: Quantitative high-throughput screening tests each substance at several concentrations.

Test [3] deals with Glutathione peroxidase 1 (Homo sapiens) (UniProt P07203). The experiment in a line: Primary qHTS Assay for Inhibitors of Recombinant Selenoprotein Glutathione Peroxidase 1 (GPX1) (AID 1845191). Also: nearly all actives have a fitted effect of over 65% in size. Summed up: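 GR-coupled assay: compounds preincubated 30 min at room temperature with GPX1, then reaction started with CHP; final 10 nM GPX1, 1 mM GSH, 0.5 mM CHP, 0.5 mM NADPH, 100 nM GR, 0.01% BSA, pH 7.5 Tris buffer. NADPH fluorescence (340/450 nm) read at 0 and 15 min.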
Chain of Glutathione peroxidase 1 (Homo sapiens) (P07203 whole entry, looked up): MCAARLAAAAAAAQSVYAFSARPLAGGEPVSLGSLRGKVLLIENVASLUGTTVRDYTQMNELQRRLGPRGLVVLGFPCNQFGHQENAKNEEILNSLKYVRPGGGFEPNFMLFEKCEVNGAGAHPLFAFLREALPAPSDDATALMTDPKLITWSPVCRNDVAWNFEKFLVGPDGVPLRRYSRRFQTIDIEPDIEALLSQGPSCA

Test [4] addresses Cytochrome P450 1A2 (Homo sapiens) (UniProt P05177). The experiment in a line: p450-cyp1a2 (AID 410; calls by dose curve; also: potency is read from the fitted curve at half-maximal effect). Summed up:
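20nM CYP1A2 with 100uM Luciferin-ME (at Km) in 100mM KPO4; compound preincubated 10 min, NADPH regeneration added, 60 min at room temperature. Luciferin quantified by luminescence after detection reagent; normalized to 57 uM furafylline.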

Test [5] has as its target Glucocorticoid receptor (Homo sapiens) (UniProt P04150). Briefly: GR-GFP Redistribution (AID 450;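 active = compounds whose dose series gives a full or clear partial fitted curve of increased nuclear translocation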; also: potency is read from the fitted curve at half-maximal effect). As to conditions: U2OS GR-GFP nuclear translocation, laser cytometry, 2 h.
Test [6] shares this target. Briefly: GR-EFC Redistribution (AID 451; calls by dose curve; also: potency is read from the fitted curve at half-maximal effect). As to conditions: CHO-K1 GR-EFC translocation, beta-gal luminescence, 2 h. The procedure, abridged: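 CHO-K1 cells expressing nuclear EA and GR-ED fragments of b-gal; compounds titrated up to 46 uM final, 2 h at 37 C. GR nuclear translocation read as complemented b-gal luminescence after 1 h RT detection.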
Test [7] addresses Mitogen-activated protein kinase 10 (Mus musculus) (UniProt Q61831). Briefly: JNK3 AlphaScreen Assay (AID 530; active = well fitted curve in either direction with a large enough effect, not every such curve was filed as active;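 also: kinase came from lysate of stimulated human HepG2 cells; signal reports phosphorylation of biotinylated GST-cJun 1-79 at Ser73 with 10 µM ATP; % is scaled to controls: 0 for no effect and ±100 for the full control effect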). Summed up:
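Pre-activated (IL-1β/TNFα) JNK3 in HepG2 lysates phosphorylates biotin-GST-cJun(1-79), 10 uM ATP; anti-phospho-cJun(Ser73) AlphaScreen read at room temperature, pH 7.6 Tris buffer. Compounds pre-incubated 15 min as titrations.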

For test [8], the target named is Cytochrome P450 3A4 (Homo sapiens) (UniProt P08684). Briefly: qHTS Assay for Inhibitors and Substrates of Cytochrome P450 3A4 (AID 884). Also: potency is read from the fitted curve at half-maximal effect; nearly all actives have a fitted effect of over 50% in size. Summed up: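 20 nM human CYP3A4 with 25 uM Luciferin-PPXE (at KM) in 200 mM KPO4, preincubated 10 min with compound; NADPH regeneration started a 60 min RT reaction. Luciferin detected by luminescence, normalized to 57 uM ketoconazole as full inhibition.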
Chain of Cytochrome P450 3A4 (Homo sapiens) (P08684 whole entry, looked up): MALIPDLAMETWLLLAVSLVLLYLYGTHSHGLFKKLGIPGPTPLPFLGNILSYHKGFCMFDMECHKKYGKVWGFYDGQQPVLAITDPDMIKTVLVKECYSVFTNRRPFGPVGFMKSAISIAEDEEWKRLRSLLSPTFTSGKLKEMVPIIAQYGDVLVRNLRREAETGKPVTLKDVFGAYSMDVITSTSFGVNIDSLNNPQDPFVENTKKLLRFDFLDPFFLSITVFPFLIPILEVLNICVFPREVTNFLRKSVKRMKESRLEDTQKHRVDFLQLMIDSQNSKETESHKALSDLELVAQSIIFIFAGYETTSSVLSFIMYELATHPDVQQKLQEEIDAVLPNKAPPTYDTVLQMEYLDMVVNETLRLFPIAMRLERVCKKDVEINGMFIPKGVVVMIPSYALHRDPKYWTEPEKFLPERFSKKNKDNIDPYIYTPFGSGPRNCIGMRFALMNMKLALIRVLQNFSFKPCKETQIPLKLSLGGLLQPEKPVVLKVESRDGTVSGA

The target is the same in test [9]. Briefly: qHTS Assay for Activators of Cytochrome P450 3A4 (AID 885). Also: nearly all actives have a fitted effect of over 65% in size. Summed up: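 Steps: enzyme/substrate mix dispensed; compound added, 10 min RT; NADPH regeneration solution added, 60 min RT; luciferin detection buffer stops reaction; 20 min later luminescence measured.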
The target in test [10] is Cytochrome P450 2D6 (Homo sapiens) (UniProt P10635). Briefly: qHTS Assay for Inhibitors and Substrates of Cytochrome P450 2D6 (AID 891). Also: potency is read from the fitted curve at half-maximal effect; nearly all actives have a fitted effect of over 60% in size. The procedure, abridged: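 Human CYP2D6 (5 nM) with 30 uM Luciferin-ME EGE (at Km) in 100 mM KPO4, compound preincubated 10 min, then NADPH regeneration system for 60 min at room temperature. Luciferin read by luminescence; normalized to 1.43 uM quinidine.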

Test [11] has as its target Cytochrome P450 2C19 (Homo sapiens) (UniProt P33261). Briefly: qHTS Assay for Inhibitors and Substrates of Cytochrome P450 2C19 (AID 899). Also: potency is read from the fitted curve at half-maximal effect; nearly all actives have a fitted effect of over 60% in size. Summed up: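 5 nM human CYP2C19 with 10uM Luciferin-H EGE (at KM) in 50mM KPO4, compound preincubated 10 min at 37C, then NADPH regeneration for 60 min at 37C. Luciferin read by luminescence after detection reagent; normalized to 57uM ketoconazole as full inhibition.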

Test [12] has as its target Lysosomal acid glucosylceramidase (Homo sapiens) (UniProt P04062). The experiment in a line: Glucocerebrosidase-p2 (AID 348; in the data active = potency below about 10 µM; also: potency is read from the fitted curve at half-maximal effect). As to conditions: purified GBA, blue fluorogenic substrate, 40 min. The procedure, abridged:
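Compounds titrated from 0.6 nM upwards against 0.2 nM enzyme in pH 5.9 citric acid/KH2PO4, taurocholate, tween-20; blue fluorogenic substrate 80 uM, 40 min room temperature, stopped and read Ex 365/Em 440 for AC50.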

Test [13] is described as follows: AP1 Signaling Pathway (AID 357; active = well fitted curve in either direction with a large enough effect, not every such curve was filed as active; also: % is scaled to controls: 0 for no effect and ±100 for the full control effect). Conditions: ME-180 AP-1-bla reporter, EGF-induced, beta-lactamase ratio, 5 h; at 7.69 µM (top of the series) unless noted. Summed up: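 Cells are seeded overnight, exposed to compound titrations and an EC50 level of EGF for 5 hours at 37 °C, then loaded with CCF4 dye for 2.5 hours. Beta-lactamase activity under the AP-1 element is read as a blue/green ratio.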

Test [14] is described as follows: NFAT Signaling Pathway (AID 444; active = well fitted curve in either direction with a large enough effect, not every such curve was filed as active;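 also: carbachol stimulus at about its EC50 of 1 µM final; % is scaled to controls: 0 for no effect and ±100 for the full control effect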). As to conditions: Jurkat NFAT-bla M1, carbachol, beta-lactamase ratio, 5 h; at 7.69 µM (top of the series) unless noted. Summed up: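 Jurkat cells with NFAT-driven β-lactamase reporter and co-expressed M1 receptor, stimulated with carbachol (final 1 uM, ~EC50), compound titration, 5 h at 37 °C. CCF4 loaded 1 h at RT; 460/530 nm ratio gave %activity and AC50.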

Test [15] in a line: Stat Signaling Pathway (AID 446; active = well fitted curve in either direction with a large enough effect, not every such curve was filed as active). The procedure, abridged:
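Screening format detects activators and inhibitors alike: ME-180 SIE-bla cells stimulated at 40 pM IL-6 for 5 hrs with compound, then dual-emission beta-lactamase read at 405 nm excitation.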

The target of test [16] is 3',5'-cyclic-AMP phosphodiesterase 4B (Homo sapiens) (UniProt Q07343). Briefly: qHTS Assay for Inhibitors of PDE-IV (AID 607; active = well fitted activation curve with a large enough effect in the main read-out, with a control signal flat, not every such curve was filed as active; also: % of control where 0% means no effect). Summed up:
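The readout is membrane depolarisation from a cAMP-sensing CNG channel, detected with a potential dye at ex 535/em 590. Cells were HEK293-derived (endogenous PDE-IV) at 1000 cells/well, titrated up to 22.9 uM final.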

The nature of test [17]: qHTS Assay for Identification of Small Molecule Agonists for Hypoxia Response Element Signaling Pathway (AID 914; active = well fitted activation curve with a large enough effect in the signal ratio, with a control signal flat, not every such curve was filed as active; the % refers to the signal ratio; also: % of control where 0% means no effect). Conditions: ME-180 (cervical carcinoma) HRE-bla reporter, beta-lactamase ratio, CoCl2, 17 h; activation: stronger effect = higher value. The procedure, abridged:
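ME-180 cells carrying an HRE-driven beta-lactamase reporter were treated with compounds in a titration series plus an EC50 level of CoCl2 for 17 h at 37 degrees Celsius; CCF4 readout as the 460nm/530nm ratio gave AC50 values.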

For test [18], the target named is Dual specificity protein kinase CLK4 (Homo sapiens) (UniProt Q9HAZ1). Briefly: qHTS Assay for Inhibitors of CDC-like Kinase 4 (Kinase-Glo Assay) (AID 1770). Also: % is scaled to controls: 0 for no effect and ±100 for the full control effect; nearly all actives have a fitted effect of over 65% in size. The procedure, abridged:
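Recombinant human Clk4 (25 nM) phosphorylated RS repeat peptide (100 uM) with 1 uM ATP in Tris pH 7.5/MgCl2/EGTA/DTT/Triton buffer for 4.5 h at room temperature. Residual ATP was quantified by Kinase-Glo luciferase luminescence.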

The target is the same in test [19]. Briefly: qHTS Assay for Inhibitors of CDC-like Kinase 4 (ADP-Glo Assay) (AID 1771). Also: % is scaled to controls: 0 for no effect and ±100 for the full control effect; nearly all actives have a fitted effect of over 70% in size. Summed up: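 25 nM Clk4 with 100 uM RS repeat peptide and 1 uM ATP (final) in buffer with 2 mM MgCl2, 0.5 mM EGTA, 2.5 mM DTT, 0.01% Triton X-100; 1 h at room temperature; ADP-Glo luminescence for ADP formed.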
The target is the same in test [20]. Briefly: qHTS Assay for Inhibitors of CDC-like Kinase 4 (ADP-FP Assay) (AID 1795). Also: % is scaled to controls: 0 for no effect and ±100 for the full control effect; nearly all actives have a fitted effect of over 60% in size. The procedure, abridged: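 Recombinant human Clk4 (6.25 nM) phosphorylated RS repeat peptide (100 uM) with 1 uM ATP in Tris pH 7.5/MgCl2/EGTA/DTT/Triton buffer for one hour. ADP was quantified by Transcreener competitive fluorescence polarization against an ADP calibration curve.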

Unmarked numbers belong to inactive results. Results filed as inconclusive are left out. The source made the active and inactive calls. Unless noted, calls follow the shape of the dose curve; as a rule, active = well fitted curve in the direction sought with a large enough effect; inconclusive = small, poorly fitted or top-dose-only effect, or another doubt; inactive = no such curve, though single readings can be large; an effect the other way counts as inactive or inconclusive. A value given as a limit tells only on which side of the number the result lay.

Chain of Ubiquitin carboxyl-terminal hydrolase 1 (Homo sapiens) (O94782 whole entry, looked up): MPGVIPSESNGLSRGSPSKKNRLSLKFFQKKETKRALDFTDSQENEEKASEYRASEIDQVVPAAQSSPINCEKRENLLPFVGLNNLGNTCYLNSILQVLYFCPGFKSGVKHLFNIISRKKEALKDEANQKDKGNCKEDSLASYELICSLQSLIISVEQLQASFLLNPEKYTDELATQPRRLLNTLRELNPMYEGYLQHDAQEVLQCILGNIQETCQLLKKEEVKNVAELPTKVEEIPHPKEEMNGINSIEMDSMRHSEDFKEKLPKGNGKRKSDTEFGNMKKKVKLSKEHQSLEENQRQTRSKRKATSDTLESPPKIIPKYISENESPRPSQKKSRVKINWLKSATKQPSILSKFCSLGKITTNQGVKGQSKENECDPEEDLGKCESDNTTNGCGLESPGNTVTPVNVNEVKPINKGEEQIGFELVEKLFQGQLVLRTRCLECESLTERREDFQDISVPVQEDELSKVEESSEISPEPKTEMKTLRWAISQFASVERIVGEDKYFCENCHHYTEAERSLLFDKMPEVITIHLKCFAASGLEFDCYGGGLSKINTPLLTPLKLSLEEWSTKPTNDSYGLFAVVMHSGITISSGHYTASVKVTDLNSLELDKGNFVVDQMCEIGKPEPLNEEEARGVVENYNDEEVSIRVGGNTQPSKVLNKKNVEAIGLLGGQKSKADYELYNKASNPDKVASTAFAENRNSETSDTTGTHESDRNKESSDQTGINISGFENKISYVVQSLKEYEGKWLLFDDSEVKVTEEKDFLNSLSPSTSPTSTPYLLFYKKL
Chain of Lysosomal acid glucosylceramidase (Homo sapiens) (P04062 whole entry, looked up): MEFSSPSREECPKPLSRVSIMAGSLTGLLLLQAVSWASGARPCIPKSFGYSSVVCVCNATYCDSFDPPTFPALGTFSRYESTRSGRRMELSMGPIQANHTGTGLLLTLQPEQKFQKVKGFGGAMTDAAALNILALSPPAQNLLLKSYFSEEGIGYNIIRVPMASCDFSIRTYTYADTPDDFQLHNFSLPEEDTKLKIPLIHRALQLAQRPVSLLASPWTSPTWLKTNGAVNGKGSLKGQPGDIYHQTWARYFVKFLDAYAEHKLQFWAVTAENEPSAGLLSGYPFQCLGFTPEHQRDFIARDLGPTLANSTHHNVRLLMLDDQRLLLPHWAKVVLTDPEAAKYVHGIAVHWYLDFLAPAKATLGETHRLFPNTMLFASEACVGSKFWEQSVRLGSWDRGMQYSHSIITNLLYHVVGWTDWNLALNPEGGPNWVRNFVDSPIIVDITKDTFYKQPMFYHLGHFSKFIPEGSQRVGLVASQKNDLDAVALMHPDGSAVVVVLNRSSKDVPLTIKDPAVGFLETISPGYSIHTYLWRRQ
Chain of Dual specificity protein kinase CLK4 (Homo sapiens) (Q9HAZ1 whole entry, looked up): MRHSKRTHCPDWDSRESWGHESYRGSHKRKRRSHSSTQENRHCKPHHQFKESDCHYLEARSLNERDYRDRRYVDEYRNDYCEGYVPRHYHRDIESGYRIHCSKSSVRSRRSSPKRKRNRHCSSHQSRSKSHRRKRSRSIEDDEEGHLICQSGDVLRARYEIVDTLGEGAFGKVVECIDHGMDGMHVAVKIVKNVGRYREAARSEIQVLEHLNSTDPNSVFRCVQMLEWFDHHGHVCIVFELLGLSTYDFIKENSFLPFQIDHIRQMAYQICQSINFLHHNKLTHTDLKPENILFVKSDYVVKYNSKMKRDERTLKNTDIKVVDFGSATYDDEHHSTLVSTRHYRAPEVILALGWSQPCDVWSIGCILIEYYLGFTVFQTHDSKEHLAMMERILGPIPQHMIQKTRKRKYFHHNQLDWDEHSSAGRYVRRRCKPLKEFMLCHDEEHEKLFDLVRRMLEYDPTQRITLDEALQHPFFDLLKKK
Chain of 3',5'-cyclic-AMP phosphodiesterase 4B (Homo sapiens) (Q07343 whole entry, looked up): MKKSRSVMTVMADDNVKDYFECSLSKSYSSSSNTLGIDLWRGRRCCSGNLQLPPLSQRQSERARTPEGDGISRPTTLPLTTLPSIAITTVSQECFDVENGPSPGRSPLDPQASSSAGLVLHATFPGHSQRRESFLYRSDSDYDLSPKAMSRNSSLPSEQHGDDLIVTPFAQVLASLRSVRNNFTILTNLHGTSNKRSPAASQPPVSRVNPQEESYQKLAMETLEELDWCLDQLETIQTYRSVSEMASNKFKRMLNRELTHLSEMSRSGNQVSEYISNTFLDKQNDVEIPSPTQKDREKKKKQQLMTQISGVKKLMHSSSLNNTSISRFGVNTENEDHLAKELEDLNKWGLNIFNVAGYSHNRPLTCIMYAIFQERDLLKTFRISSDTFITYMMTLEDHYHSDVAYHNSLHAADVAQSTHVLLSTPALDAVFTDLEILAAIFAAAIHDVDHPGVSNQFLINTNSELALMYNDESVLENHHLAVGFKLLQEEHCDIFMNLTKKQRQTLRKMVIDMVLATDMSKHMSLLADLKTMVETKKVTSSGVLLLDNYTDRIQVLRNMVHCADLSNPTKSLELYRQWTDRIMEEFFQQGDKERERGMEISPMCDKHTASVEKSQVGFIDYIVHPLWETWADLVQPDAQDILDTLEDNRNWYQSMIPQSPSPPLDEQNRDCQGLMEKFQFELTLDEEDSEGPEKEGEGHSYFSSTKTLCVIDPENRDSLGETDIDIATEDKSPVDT
Chain of Cytochrome P450 1A2 (Homo sapiens) (P05177 whole entry, looked up): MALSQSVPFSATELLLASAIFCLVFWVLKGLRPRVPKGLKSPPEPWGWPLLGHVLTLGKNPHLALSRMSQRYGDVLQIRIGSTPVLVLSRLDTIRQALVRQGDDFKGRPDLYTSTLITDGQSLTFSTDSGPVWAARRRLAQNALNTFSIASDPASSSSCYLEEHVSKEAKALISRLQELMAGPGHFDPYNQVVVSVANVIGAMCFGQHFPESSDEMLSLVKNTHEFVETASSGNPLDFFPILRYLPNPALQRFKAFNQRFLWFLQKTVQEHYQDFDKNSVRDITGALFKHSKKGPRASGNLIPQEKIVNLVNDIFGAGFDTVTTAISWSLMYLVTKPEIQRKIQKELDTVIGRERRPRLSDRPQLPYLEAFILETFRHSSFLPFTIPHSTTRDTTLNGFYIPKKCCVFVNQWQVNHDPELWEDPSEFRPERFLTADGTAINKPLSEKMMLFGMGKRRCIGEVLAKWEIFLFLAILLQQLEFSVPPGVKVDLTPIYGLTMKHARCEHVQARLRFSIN
Chain of Glucocorticoid receptor (Homo sapiens) (P04150 whole entry, looked up, the tested form may be a part): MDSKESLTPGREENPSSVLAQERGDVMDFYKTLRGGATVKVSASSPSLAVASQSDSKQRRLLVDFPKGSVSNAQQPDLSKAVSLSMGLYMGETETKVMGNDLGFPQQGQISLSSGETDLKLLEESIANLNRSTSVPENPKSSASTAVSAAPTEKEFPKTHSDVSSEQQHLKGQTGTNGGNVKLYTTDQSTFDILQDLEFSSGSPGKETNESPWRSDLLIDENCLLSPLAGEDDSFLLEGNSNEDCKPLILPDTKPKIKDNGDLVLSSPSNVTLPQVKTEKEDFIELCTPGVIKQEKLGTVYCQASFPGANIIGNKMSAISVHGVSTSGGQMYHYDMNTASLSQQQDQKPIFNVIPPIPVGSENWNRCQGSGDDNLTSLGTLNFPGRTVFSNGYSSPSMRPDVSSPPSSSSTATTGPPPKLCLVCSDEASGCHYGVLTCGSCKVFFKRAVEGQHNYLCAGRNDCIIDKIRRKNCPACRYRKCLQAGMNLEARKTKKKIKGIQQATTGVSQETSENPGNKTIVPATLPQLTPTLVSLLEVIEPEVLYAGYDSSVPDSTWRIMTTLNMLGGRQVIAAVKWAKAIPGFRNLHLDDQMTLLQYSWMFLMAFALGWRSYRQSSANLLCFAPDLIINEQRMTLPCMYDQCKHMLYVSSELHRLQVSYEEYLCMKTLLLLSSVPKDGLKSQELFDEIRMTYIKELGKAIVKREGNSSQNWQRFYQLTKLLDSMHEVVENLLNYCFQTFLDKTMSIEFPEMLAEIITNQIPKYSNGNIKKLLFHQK

`O=C1CC(c2ccccc2)Oc2ccccc21` (stereo unspecified): the Potency entry in test [1] and in test [2] was “inactive” throughout.

With `O=C(O)CCCN1CCC(O[C@@H](c2ccc(Cl)cc2)c2ccccn2)CC1`, the Potency entry in [2] and in test [3] was “inactive” throughout.

For the molecule `CC[C@@]1([C@@H]2O[C@@H]([C@H]3O[C@@](O)(CO)[C@H](C)C[C@@H]3C)C[C@@H]2C)CC[C@H]([C@]2(C)CCC3(C[C@H](O)[C@@H](C)[C@@H]([C@@H](C)[C@@H](OC)[C@H](C)C(=O)O)O3)O2)O1` (stereo partly specified), the activity change, negative = cytotoxicity in test [2] is -29.3% [at 3.71 µM].

With `NC(=O)[C@@H]1CC[C@@H]2CN1C(=O)N2OS(=O)(=O)O`, the Potency result in [2] and in [3] was “inactive” throughout.

As to `COC[C@H]1C[C@@H](c2ncc(-c3ccc4c(c3)COc3cc5c(ccc6[nH]c([C@@H]7CC[C@H](C)N7C(=O)[C@@H](NC(=O)OC)C(C)C)nc65)cc3-4)[nH]2)N(C(=O)[C@H](NC(=O)OC)c2ccccc2)C1`, the Potency entry in [2] and in test [3] was “inactive” throughout.

Regarding `O=c1ccc2cc3ccoc3cc2o1`, the Potency in test [4] is 0.0316 µM (active); in test [5], greater than 46 µM; in [6], greater than 46 µM; in [8], 31.6 µM (active); in test [10] it was 2 µM (active); in [11] it was 3.98 µM (active). Further, the Potency entry in test [7] and in test [2] was “inactive” in each case. Further, in test [9], the outcome was inactive.

With `CCCCC(=O)N(Cc1ccc(-c2ccccc2-c2nn[nH]n2)cc1)[C@H](C(=O)O)C(C)C`, the Potency entry in [2] and in test [3] was “inactive” in each case.

`CCCCCCCCOC(=O)c1cc(O)c(O)c(O)c1`: the Potency entry in test [2] is “inactive”.

For `CC(C)CN(C[C@@H](OP(=O)(O)O)[C@H](Cc1ccccc1)NC(=O)O[C@@H]1CCOC1)S(=O)(=O)c1ccc(N)cc1`, the Potency entry in [1], in [2] and in test [3] was “inactive” each time.

With `CC(C)C[C@H](NC(=O)[C@H]1O[C@@H]1C(=O)O)C(=O)NCCCCN=C(N)N`, the Potency entry in test [2] and in [3] was “inactive” in each case.

For `COC(=O)N[C@H](C(=O)N1CCC[C@H]1C(=O)Nc1ccc([C@@H]2CC[C@@H](c3ccc(NC(=O)[C@@H]4CCCN4C(=O)[C@@H](NC(=O)OC)C(C)C)cc3)N2c2ccc(C(C)(C)C)cc2)cc1)C(C)C`, the Potency entry in test [2] and in test [3] was “inactive” each time.

Regarding `C[Si](C)(C)O[Si](C)(C)O[Si](C)(C)C`, in [2], the Potency result was “inactive”.

As for `N#CCCn1c(=O)c(-c2ccc(Cl)cc2)nc2cnc(N3CCOCC3)nc21`, the Potency was greater than 11.4 µM in test [12], 15.8 µM (active) in [4], greater than 9.22 µM in test [5] and greater than 46 µM in test [6]. Further, the activity change, negative = inhibition in test [13] is 0.155%; in test [14] it was 5.23%. For the same molecule, the result in test [15] was inactive. The Potency entry in test [7], in test [16], in [18], in test [19], in [20] and in test [1] was “inactive” in each case. In test [17], the activation is 22.6%.

Turning to `Cc1cc(/C=C/C#N)cc(C)c1Nc1ccnc(Nc2ccc(C#N)cc2)n1`, the Potency result in test [3] was “inactive”.

Turning to `CCC(CC)[C@H](NC(C)=O)[C@@H]1[C@H](O)[C@@H](C(=O)O)C[C@H]1N=C(N)N`, the activity change, negative = cytotoxicity in test [2] was -6.87% [at 0.334 µM]. Further, the activity, negative = inhibition in test [3] was -7.9% [at 0.4 µM].

In the case of `O=C1O[C@H]2[C@H](OC(O)[C@@H]2O)[C@@H]1O` (stereo partly specified), the Potency result in test [2] and in [3] was “inactive” throughout.

As for `O=C(O)CCCCCCCCC(=O)O`, the Potency result in [2] is “inactive”.

Consider `COCCn1c(=O)c(CCc2ccccc2)nc2cncnc21`, for which the Potency in test [12] was greater than 11.4 µM; in test [4] it was 10 µM (active); in test [5], greater than 9.22 µM; in test [6] it was greater than 46 µM; in [8], 7.94 µM (active). Also, the values for the activity change, negative = inhibition in [13] and in [14] were -15.8% and 9.83%, respectively. Moreover, the molecule was classed as inactive in test [15] and in [9]. Besides, the Potency entry in test [7], in test [16], in test [18], in [19], in test [20] and in [1] was “inactive” each time.

On to `COc1ccccc1CNc1ncncc1-c1ccccc1C(F)(F)F`, for which the Potency in test [12] was greater than 11.4 µM; in [4], 15.8 µM (active); in test [5], greater than 46 µM; in [6], greater than 46 µM; in test [8] it was 0.0794 µM (active); in test [10], 2 µM (active). Besides, in test [11], the Potency was 1.58 µM (active). Moreover, the activity change, negative = inhibition in test [13] was -7.72%; in [14], -21.7%. The molecule was called inactive in test [15] and in test [9]. Moreover, the Potency entry in test [7], in test [16], in [18], in [19], in [20] and in test [1] was “inactive” each time.

These data come from PubChem BioAssay (NCATS).
